The supplement of paper PMC9262897, “Low-cost anti-mycobacterial drug discovery using engineered E. coli” (Nature Communications, 2022)
Counter-ions that a name gives are not always drawn. ± gives the standard deviation of the averaged measurements.

Tested on: E. coli TESEC Alr+ wild-type control
Experiment: growth (OD600 after 10 h); higher = more growth (less inhibition)
Conditions: compound 0.1 mM; raw OD600 reference: median of DMSO wells 0.49, cell-free background 0.052
Method: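 TESEC Mtb Alr E. coli (ΔaraC ΔtolC ΔentC Δalr ΔdadX, arabinose-inducible Mtb Alr) or the Alr+ wild-type control strain, grown in defined M9-fructose medium without D-alanine in 96-well plates with Prestwick library compounds at 0.1 mM and 1% DMSO. Low Alr induction is 0.1 µM arabinose and high induction is 10 mM arabinose.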

| Compound | growth |
| --- | --- |
| CCCCc1ccc2[nH]c(NC(=O)OC)nc2c1 [Parbendazole] | 0.496 ± 0.038 |
| C=CC[N@@+]12CC[C@@]34c5ccccc5N5/C=C6/[C@H]7C[C@H]8[C@@]9(CC[N@@+]8(CC=C)C/C7=C/CO)c7ccccc7N(/C=C(/[C@@H](C[C@@H]31)/C(=C\CO)C2)[C@H]54)[C@@H]69 [Alcuronium chloride] | 0.456 ± 0.037 |
| O=C1NCN(c2ccccc2)C12CCN(CCCC(c1ccc(F)cc1)c1ccc(F)cc1)CC2 [Fluspirilen] | 0.055 ± 0.0016 |
| O=C1CN(/N=C/c2ccc(-c3ccc([N+](=O)[O-])cc3)o2)C(=O)N1 [Dantrolene sodium salt] | 0.446 ± 0.023 |
| N#CC(c1ccc(Cl)cc1)c1c(Cl)cc(-n2ncc(=O)[nH]c2=O)cc1Cl (stereo not given) [Diclazuril] | 0.156 ± 0.17 |
| CN(C)CCC=C1c2ccccc2C=Cc2ccccc21 [Cyclobenzaprine hydrochloride] | 0.5608 ± 0.002 |
| CN1CCN2c3ncccc3Cc3ccccc3C2C1 (stereo not given) [Mirtazapine] | 0.468 ± 0.035 |
| CN(C)CCCN1c2ccccc2CCc2ccccc21 [Imipramine hydrochloride] | 0.452 ± 0.015 |
| Nc1ccc(/N=N/c2ccccc2)c(N)n1 [Phenazopyridine hydrochloride] | 0.405 ± 0.014 |
| COCC1=C(C(=O)OC(C)OC(=O)OC(C)C)N2C(=O)[C@@H](NC(=O)/C(=N\OC)c3csc(N)n3)[C@H]2SC1 (stereo not given in full) [Cefpodoxime proxetil] | 0.425 ± 0.044 |
| C[C@@H]1C[C@H]2[C@@H]3C[C@H](F)C4=CC(=O)C=C[C@]4(C)[C@@]3(F)[C@@H](O)C[C@]2(C)[C@@]1(O)C(=O)CO [Flumethasone] | 0.543 ± 0.0085 |
| Cc1c(Cl)cccc1Nc1ncccc1C(=O)O [Clonixin Lysinate] | 0.334 ± 0.0083 |
| O=C1CC2(CCCC2)CC(=O)N1CCCCN1CCN(c2ncccn2)CC1 [Buspirone hydrochloride] | 0.454 ± 0.019 |
| CC(C)(C)C(=O)OCOC(=O)[C@@H]1N2C(=O)[C@@H](NC(=O)[C@H](N)c3ccccc3)[C@H]2SC1(C)C [Pivampicillin] | 0.555 ± 0.11 |
| CC(=O)Oc1cccc2c1C(=O)c1c(OC(C)=O)cc(C(=O)O)cc1C2=O [Diacerein] | 0.087 ± 0.0013 |
| C[C@]12C=CC(=O)C=C1CC[C@H]1[C@@H]3C[C@@H](O)[C@](O)(C(=O)CO)[C@@]3(C)C[C@H](O)[C@@]12F [Triamcinolone] | 0.451 ± 0.037 |
| COC(=O)[C@H](c1ccccc1Cl)N1CCc2sccc2C1 [Clopidogrel] | 0.3176 ± 0.0024 |
| CN(C)CC/C=C1/c2ccccc2Sc2ccc(Cl)cc21 [Chlorprothixene hydrochloride] | 0.157 ± 0.12 |
| CC(=O)Nc1c(I)c(C(=O)N[C@H]2C(O)O[C@H](CO)[C@@H](O)[C@@H]2O)c(I)c(N(C)C(C)=O)c1I (stereo not given in full) [Metrizamide] | 0.61 ± 0.014 |
| NC[C@@H]1O[C@H](O[C@H]2[C@@H](O)[C@H](O[C@@H]3[C@@H](O)[C@H](N)C[C@H](N)[C@H]3O[C@H]3O[C@H](CO)[C@@H](O)[C@H](O)[C@H]3N)O[C@@H]2CO)[C@H](N)[C@@H](O)[C@@H]1O [Paromomycin sulfate] | 0.535 ± 0.089 |

| Compound | growth |
| --- | --- |
| CC[C@H]1OC(=O)C[C@@H](O)[C@H](C)[C@@H](O[C@@H]2O[C@H](C)[C@@H](O[C@H]3C[C@@](C)(O)[C@@H](O)[C@H](C)O3)[C@H](N(C)C)[C@H]2O)[C@@H](CC=O)C[C@@H](C)C(=O)/C=C/C(C)=C/[C@@H]1CO[C@@H]1O[C@H](C)[C@@H](O)[C@@H](OC)[C@H]1OC [Tylosin] | 0.0591 ± 0.00044 |
| CC(C)(C)NCC(O)c1cc(O)cc(O)c1 (stereo not given) [Terbutaline hemisulfate] | 0.504 ± 0.051 |
| Clc1ccccc1CN1CCc2sccc2C1 [Ticlopidine hydrochloride] | 0.429 ± 0.015 |
| CN1CCC(=C2c3ccccc3CCc3cccnc32)CC1 [Azatadine maleate] | 0.59 ± 0.059 |
| CCC(=O)[C@@]1(C)[C@H](C)C[C@H]2[C@@H]3CCC4=CC(=O)C=C[C@]4(C)[C@H]3[C@@H](O)C[C@@]21C [Rimexolone] | 0.459 ± 0.021 |
| CC=CC(=O)N(CC)c1ccccc1C [Crotamiton] | 0.489 ± 0.022 |
| O=C(N/N=C/c1ccc([N+](=O)[O-])o1)c1ccc(O)cc1 [Nifuroxazide] | 0.0581 ± 0.0039 |
| COc1cccc2c1C(=O)c1c(O)c3c(c(O)c1C2=O)C[C@@](O)(C(C)=O)C[C@@H]3O[C@H]1C[C@H](N)[C@H](O)[C@H](C)O1 [Daunorubicin hydrochloride] | 0.053 ± 0.00055 |
| C#CCN(C)CCCOc1ccc(Cl)cc1Cl [Clorgyline hydrochloride] | 0.458 ± 0.027 |
| CC(CN1c2ccccc2Sc2ccccc21)N(C)C (stereo not given) [Promethazine hydrochloride] | 0.456 ± 0.026 |
| Cc1cc2cc3c(C)cc(=O)oc3c(C)c2o1 [Trioxsalen] | 0.438 ± 0.0099 |
| Cc1ccccc1N1C(=O)c2cc(S(N)(=O)=O)c(Cl)cc2NC1C (stereo not given) [Metolazone] | 0.481 ± 0.062 |
| Cc1c(NC(=O)c2cccnc2)c(=O)n(-c2ccccc2)n1C [Nifenazone] | 0.507 ± 0.062 |
| CCN(CC)C(=O)Nc1ccc(OCC(O)CNC(C)(C)C)c(C(C)=O)c1 (stereo not given) [Celiprolol HCl] | 0.455 ± 0.027 |
| CC1(C)NC(=O)N(c2ccc([N+](=O)[O-])c(C(F)(F)F)c2)C1=O [Nilutamide] | 0.552 ± 0.064 |
| CCC(C)(CN(C)C)OC(=O)c1ccccc1 (stereo not given) [Amyleine hydrochloride] | 0.586 ± 0.017 |
| Cc1ncc([N+](=O)[O-])n1CC(O)CCl (stereo not given) [Ornidazole] | 0.43 ± 0.049 |
| Cc1cccn2c(=O)c(-c3nnn[nH]3)cnc12 [Pemirolast potassium] | 0.49 ± 0.067 |
| CCCN(CCC)S(=O)(=O)c1ccc(C(=O)O)cc1 [Probenecid] | 0.49 ± 0.048 |
| CCC(=O)O[C@]1(C(=O)CCl)[C@@H](C)C[C@H]2[C@@H]3CCC4=CC(=O)C=C[C@]4(C)[C@@]3(F)[C@@H](O)C[C@@]21C [Clobetasol propionate] | 0.326 ± 0.017 |
